Assay outcomes from PubChem BioAssay.
The list is not random: actives were taken first. Their share in the collection is about 0.59%.
PTHR1 agonist: PTHR1 (human) receptor agonism; HEK293 GP2 PTHR1 cells, GloSensor cAMP luminescence, 1 h; Potency, µM (doses to about 115 µM), without a hit: top-dose activation, actives largely listed as activators; hit rate 0.075% among 410,000; AID 743266; further: potency means the concentration at half of the fitted maximal effect; nearly all actives have a fitted effect of over 55% in size
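HEK-293-derived GP2 cells expressing PTHR1 and a GloSensor cAMP reporter, 3,000/well, plated overnight, given luciferin plus IBMX (each 0.5 mM as added) for 1 h at 37 °C, then compound for 1 h at 37 °C. Luminescence was read after 15 min at room temperature.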
Vif-A3F inh: Vif-A3F binding inhibition; HeLa A3F-eYFP + Vif (tagged APOBEC3F with the HIV-1 protein that degrades it), YFP fluorescence increase; Potency, µM (titrated, usually from 46.1 µM), without a hit: top-dose activity, negative = active; hit rate 0.2% among 390,000; further: potency means the concentration at half of the fitted maximal effect; % of control where 0% means no effect; nearly all actives have a fitted effect of over 65% in size
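HeLa cells stably expressing A3F-eYFP plus Vif, plated and incubated overnight at 37 deg C, then exposed to compounds overnight at 37 deg C. Blocked degradation read as raised yellow fluorescence (Ex 488/Em 500-530).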
Vif-APOBEC3G blk: blocks the Vif interaction with human APOBEC3G. Q9HC16. HeLa A3G-eYFP + Vif (tagged APOBEC3G with the HIV-1 protein that degrades it), YFP fluorescence, overnight. Potency, µM (doses to about 46.1 µM), without a hit: at the top dose activity, negative = active, hits mostly inhibitors. hit rate 0.076% among 410,000; further: potency means the concentration at half of the fitted maximal effect; on the % scale 0 is the no-effect control and ±100 the full control effect; nearly all actives have a fitted effect of over 60% in size
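HeLa cells stably expressing Vif and C-terminally eYFP-tagged A3G, seeded overnight at 37 deg C, then exposed to compound by pintool overnight at 37 deg C. Rise in yellow fluorescence (Ex 488/Em 500-530, Acumen) marks blocked Vif-driven A3G degradation.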
LDHA block: inhibitors of human lactate dehydrogenase A. purified LDHA, NADH/diaphorase-resazurin fluorescence; stronger effect = lower value. activity change, % (values are at about 110 or 230 µM). hit rate 0.15% among 480,000. AID 1347041; in the data active means activity change below about -30%; inconclusive means mostly about -25% to -30%;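 further: plate controls were DMSO wells for no effect and wells without enzyme for full effect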
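LDH5 2 nM; NADH 0.06 mM, pyruvate 0.2 mM; 200 mM Tris pH 7.4, EDTA, Tween-20; 5 min RT. Detection: diaphorase 0.133 mg/mL + resazurin 37 µM, fluorescence ex540/em590 at 0 and 20 min; normalized to enzyme-free and DMSO wells.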
mIDH1 inhibitor: blocks human mutant IDH1 R132H enzyme | O75874 | IDH1-R132H enzyme, NADPH consumption, diaphorase/resazurin fluorescence | Potency, µM (series often up to 76.6 µM), for inactives: top-dose activity change, negative = inhibition, actives largely listed as inhibitors | hit rate 0.093% among 390,000; further: potency means the concentration at half of the fitted maximal effect; on the % scale 0 is the no-effect control and ±100 the full control effect; nearly all actives have a fitted effect of over 65% in size
Target sequence (O75874 whole entry R132H, stated change not applied): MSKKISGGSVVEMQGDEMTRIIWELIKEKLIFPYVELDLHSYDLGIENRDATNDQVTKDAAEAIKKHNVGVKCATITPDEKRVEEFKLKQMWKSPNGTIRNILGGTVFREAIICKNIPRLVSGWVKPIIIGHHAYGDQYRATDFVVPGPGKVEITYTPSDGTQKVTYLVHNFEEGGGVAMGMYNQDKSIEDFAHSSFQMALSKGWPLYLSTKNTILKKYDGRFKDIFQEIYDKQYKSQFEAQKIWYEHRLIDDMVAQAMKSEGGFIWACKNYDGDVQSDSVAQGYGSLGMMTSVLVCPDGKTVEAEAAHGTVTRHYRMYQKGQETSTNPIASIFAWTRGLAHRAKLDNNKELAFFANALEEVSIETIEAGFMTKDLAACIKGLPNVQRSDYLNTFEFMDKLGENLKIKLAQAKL
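IDH1-R132H (0.5 ug/mL dispensed) in pH 7.5 Tris buffer was preincubated 30 min with compound, then given a substrate mix of 0.016 mM NADPH and 2 mM alpha-KG for 80 min at room temperature; remaining NADPH was read by diaphorase/resazurin fluorescence.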
PINK1 expr mod: changes PINK1 expression | PINK1 immunofluorescence, high-content cytometry, 24 h | Potency, µM (series often up to 76.6 µM), for inactives: top-dose activation (PINK1 increase), hits mostly activators | hit rate 0.2% among 410,000 | AID 624263; active means well fitted activation curve with a large enough effect; inconclusive means small, poorly fitted or top-dose-only effect; cell line not stated here; further: potency means the concentration at half of the fitted maximal effect; % of control where 0% means no effect; nearly all actives have a fitted effect of over 65% in size
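Compound titrations (5 concentrations, 24 h) on a stable cell line; DMSO and CCCP controls. Endpoint: fixed-cell PINK1 immunofluorescence with mitochondrial, cell and nuclear markers, scanned by microplate cytometer.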
Resorufin autofl: counter-screen for mutant IDH1 inhibitors: fluorescence interference | inhibition of signal, % at 51.2 µM | shares compounds with mIDH1 inhibitor | 750 tested, under 10 active | Resorufin detection reagent fluorescence interference, cell-free;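 further: 0% = wells with normal resorufin and full inhibition = wells lacking resorufin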
IDH1 WT: inhibits human wild-type IDH1, mutant selectivity check. shares compounds with mIDH1 inhibitor. WT IDH1 enzyme, NADPH diaphorase/resazurin fluorescence. Potency, µM (titrated, usually from 115 µM), for the others: at the top dose activity change, negative = inhibition, most hits filed as inhibitors. hit rate 9% among 750;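 further: potency means the concentration at half of the fitted maximal effect; 0% = full WT IDH1 enzyme control and full inhibition = no enzyme wells; nearly all actives have a fitted effect of over 55% in size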
Target sequence (O75874 whole entry, looked up): as the sequence (O75874 whole entry R132H, stated change not applied) above, with H132R counted along it
IDH1 R132H conf: inhibits human mutant IDH1 enzyme in cherrypick confirmation; shares compounds with mIDH1 inhibitor; IDH1 R132H enzyme, NADPH diaphorase/resazurin fluorescence; hit rate 83% among 750; Potency, µM (doses to about 76.6 µM), for inactives: at the top dose activity change, negative = inhibition, actives largely listed as inhibitors; AID 624002; further: potency means the concentration at half of the fitted maximal effect; nearly all actives have a fitted effect of over 50% in size
* = called active by the depositor; [ ] = dose if it differs, or a comment. Unless noted, the call rests on the fitted dose curve; in most records, active means well fitted curve in the direction sought with a large enough effect; inconclusive means small, poorly fitted or top-dose-only effect, or another doubt; inactive means no such curve, though single readings can be large; an effect the other way counts as inactive or inconclusive.

Screening CN(C1=C(N2CCCCC2)C(=O)c2ccccc2C1=O)c1ccccc1 returned PTHR1 agonist -9%[57.5 µM], Vif-A3F inh -3%, Vif-APOBEC3G blk -5%, LDHA block 17, mIDH1 inhibitor inconclusive, Resorufin autofl -3, IDH1 WT 2% and IDH1 R132H conf inconclusive.
Screening N#Cc1c2c(c(Nc3ccc(F)cc3)n3c1nc1ccccc13)CCCC2 returned PTHR1 agonist -16%, Vif-A3F inh -3%, Vif-APOBEC3G blk 1%, LDHA block -9, mIDH1 inhibitor inconclusive, PINK1 expr mod 12%, Resorufin autofl 3, IDH1 WT -1% and IDH1 R132H conf 22µM*.
Cc1cccc(N2CCN(S(=O)(=O)c3ccc4c(c3)C(C(C)C)C(=O)N4)CC2)c1C (stereo not drawn) was read as PTHR1 agonist -37%, Vif-A3F inh 0%, Vif-APOBEC3G blk -4%, LDHA block 4, mIDH1 inhibitor 40µM*, PINK1 expr mod inconclusive, Resorufin autofl 3, IDH1 WT 6% and IDH1 R132H conf 22µM*.
For CCn1cc(C#N)c(=O)n(Cc2nc(-c3ccccc3C)no2)c1=O the results were LDHA block -2.
Cc1ccc(CNC(=O)Nc2ccccc2Cl)cc1 was read as LDHA block 3.
`Cc1cc(C)n(-c2nc(N(c3ccccc3)c3ccccc3)nc(-n3nc(C)cc3C)n2)n1` gave PTHR1 agonist -21%[57.5 µM], Vif-A3F inh -3%, Vif-APOBEC3G blk 2%, LDHA block 7, mIDH1 inhibitor inconclusive, PINK1 expr mod 3%[38.3 µM], Resorufin autofl -1, IDH1 WT 7% and IDH1 R132H conf 10µM*.
For c1ccc2c(c1)Nc1cc3ccccc3cc1S2 the results were PTHR1 agonist -14%, Vif-A3F inh 1%, Vif-APOBEC3G blk -1%, LDHA block -11, mIDH1 inhibitor 1% and PINK1 expr mod -1%.
Cc1cc(Nc2ccc(O)cc2)n2c(nc3ccccc32)c1C#N was read as PTHR1 agonist -12%, Vif-A3F inh -9%, Vif-APOBEC3G blk 4%, LDHA block -7, mIDH1 inhibitor -2% and PINK1 expr mod 0%.
CSc1nc(N(C)NC(=O)c2ccc(Cl)cc2)c2ccccc2n1 was read as PTHR1 agonist inactive, Vif-A3F inh -8%, Vif-APOBEC3G blk inconclusive, LDHA block -12, mIDH1 inhibitor 46µM*, PINK1 expr mod 4%, Resorufin autofl 4, IDH1 WT 2% and IDH1 R132H conf 22µM*.
For O=C(NC1CCCCC1)C(c1ccccc1)N(Cc1ccco1)C(=O)Cn1cnc2ccccc21 (stereo not drawn) the results were PTHR1 agonist 6%[57.5 µM], Vif-A3F inh 0%, Vif-APOBEC3G blk -9%, LDHA block 1, mIDH1 inhibitor 12µM*, PINK1 expr mod -1%, Resorufin autofl -2, IDH1 WT -8% and IDH1 R132H conf 6.3µM*.
Screening Cc1oc(CO)cc1C(=O)OC(C)C(=O)Nc1cc(F)ccc1F (stereo not drawn) returned LDHA block 8.
For CC(=O)C1=C(c2ccc(Cl)c(Cl)c2)N(C(C)=O)n2c(C)nnc2S1 the results were PTHR1 agonist inactive, Vif-A3F inh -2%, Vif-APOBEC3G blk -13%, LDHA block -8, mIDH1 inhibitor 45µM*, PINK1 expr mod inconclusive, Resorufin autofl 0, IDH1 WT 314% and IDH1 R132H conf 40µM*.
For O=C1CCC(C(=O)OCc2cc(=O)oc3cc(O)ccc23)=NN1 the results were LDHA block 12.
`COc1ccc(C2C3=C(CCCC3=O)Nc3c(C#N)cnn32)cc1OC` (stereo not drawn) gave LDHA block -16.
`Cc1ccc(C)c(S(=O)(=O)c2nnn3c2nc(Nc2ccc(F)c(Cl)c2)c2sccc23)c1` gave PTHR1 agonist -30%, Vif-A3F inh 5%, Vif-APOBEC3G blk 0%, LDHA block 5, mIDH1 inhibitor inconclusive, PINK1 expr mod 0%, Resorufin autofl 4, IDH1 WT -3% and IDH1 R132H conf inconclusive.
For COc1cc(C2c3c(-c4ccccc4O)n[nH]c3C(=O)N2CCO)ccc1OCc1ccccc1 (stereo not drawn) the results were PTHR1 agonist -3%, Vif-A3F inh -8%, Vif-APOBEC3G blk -3%, LDHA block -5, mIDH1 inhibitor inconclusive, PINK1 expr mod 7%, Resorufin autofl 1, IDH1 WT -5% and IDH1 R132H conf 28µM*.
Screening COc1cc(C2C(C#N)=C(N)N(c3sc4c(c3C#N)CCCC4)C3=C2C(=O)CC(C)(C)C3)cc(OC)c1OC (stereo not drawn) returned PTHR1 agonist -4%[57.5 µM], Vif-A3F inh 1%, Vif-APOBEC3G blk 0%, LDHA block -2, mIDH1 inhibitor inconclusive, PINK1 expr mod 16%, Resorufin autofl 6, IDH1 WT 7% and IDH1 R132H conf 7.9µM*.
For CC(=O)c1cccc(NC(=O)Cc2c(C)[nH]n(-c3nc(-c4ccc(Cl)cc4)cs3)c2=O)c1 the results were LDHA block 1.
`CC1=Nc2ccccc2/C1=C/c1nc(-c2ccc(C)s2)oc1O` gave PTHR1 agonist -37%, Vif-A3F inh -14%, Vif-APOBEC3G blk -10%, LDHA block -1, mIDH1 inhibitor -2% and PINK1 expr mod 3%.
`CCC(=O)N(CCC(Cc1ccccc1)c1ccc2c(c1)OCO2)Cc1ccccc1F` (stereo not drawn) gave PTHR1 agonist inactive, Vif-A3F inh 8%, Vif-APOBEC3G blk -2%, LDHA block 5, mIDH1 inhibitor inconclusive, PINK1 expr mod inconclusive, Resorufin autofl -5, IDH1 WT 8% and IDH1 R132H conf 14µM*.
COc1ccc2c(c1)c1ccc3c(c1n2C)C(=O)C=CC3=O was read as PTHR1 agonist -93%, Vif-A3F inh inconclusive, Vif-APOBEC3G blk -9%, LDHA block 8, mIDH1 inhibitor 35µM*, PINK1 expr mod 9%, Resorufin autofl 0, IDH1 WT 138% and IDH1 R132H conf 22µM*.
`Nc1nnc(-c2ccncc2)s1` gave PTHR1 agonist -7%[57.5 µM], Vif-A3F inh 1%, Vif-APOBEC3G blk 1%, LDHA block 0, mIDH1 inhibitor -2% and PINK1 expr mod -19%[38.3 µM].
